Rab9 promoter act: activators of Rab9 promoter; Huh7 Rab9 promoter-luciferase reporter, luminescence, 24 h; Potency, µM (highest dose often 9.22 µM), inactives show at the highest dose activation, negative = inhibition, usual class: activators; 320,000 compounds, 2.8% hits; AID 485297; also: % of control where 0% means no effect; nearly all actives have a fitted effect of over 60% in size
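Measured in stably transfected Huh7 cells bearing a Rab9 promoter–luciferase construct: 24 h compound treatment at 37 °C, followed by luminescence detection.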
ELG1 genotox: inducers of genotoxicity in HEK293T ELG1-luciferase cells; AID 504466; 330,000 compounds, 1.3% hits; HEK293T ELG1-luciferase reporter, luminescence, 16 h; Potency, µM (series often up to 46 µM), inactives show at the top dose activity change, positive = activation, actives largely listed as activators; also: % of control where 0% means no effect; nearly all actives have a fitted effect of over 60% in size
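DMSO vehicle served as control against compound-treated ELG1-luciferase HEK293T cells; exposure lasted 16 hr at 37 °C and 5% CO2, followed by ONE-Glo luminescence detection after 30 min.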
FLuc modulator: firefly luciferase modulation, counter-screen for miR-21 project; purified FLuc, Km substrates, luminescence inhibition; Potency, µM (titrated, usually from 57.5 µM), without a hit: at the top dose activity change, negative = inhibition, hits mostly inhibitors; 360,000 compounds, 6.9% hits; AID 588342; P08659;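 also: plate controls were vehicle for no effect and reference inhibitor for full effect; nearly all actives have a fitted effect of over 55% in size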
Target sequence (P08659 whole entry, looked up): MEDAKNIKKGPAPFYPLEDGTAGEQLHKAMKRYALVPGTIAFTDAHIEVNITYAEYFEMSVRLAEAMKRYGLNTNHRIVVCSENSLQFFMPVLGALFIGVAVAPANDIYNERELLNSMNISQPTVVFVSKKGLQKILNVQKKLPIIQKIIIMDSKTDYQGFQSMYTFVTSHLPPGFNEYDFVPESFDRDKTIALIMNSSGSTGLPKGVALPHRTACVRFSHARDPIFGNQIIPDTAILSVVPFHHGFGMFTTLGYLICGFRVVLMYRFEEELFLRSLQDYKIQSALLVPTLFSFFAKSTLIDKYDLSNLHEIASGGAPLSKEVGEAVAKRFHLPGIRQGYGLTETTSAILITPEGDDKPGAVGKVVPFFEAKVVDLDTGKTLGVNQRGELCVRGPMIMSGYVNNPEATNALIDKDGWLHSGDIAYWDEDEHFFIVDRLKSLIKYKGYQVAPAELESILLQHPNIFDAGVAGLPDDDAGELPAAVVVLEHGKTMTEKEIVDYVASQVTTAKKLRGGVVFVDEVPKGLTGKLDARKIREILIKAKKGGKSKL
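Biochemical qHTS of compounds, final roughly 60 µM downward over six points, against 10 nM purified firefly luciferase using Km concentrations of substrates (10 uM D-luciferin, 10 uM ATP) in Tris acetate pH 7.5 buffer; luminescence output.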
NPC1 prom act: activates the NPC1 promoter. Huh7 NPC1 promoter luciferase reporter, 24 h. Potency, µM (top dose mostly 9.22 µM), without a hit: at the highest dose activation, usual class: activators. 320,000 compounds, 2.4% hits. AID 485313; also: % of control where 0% means no effect; nearly all actives have a fitted effect of over 60% in size
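Stable NPC1-promoter luciferase Huh7 line; cpd (DMSO) 24 h, 37 °C, 5% CO2; Amplite luciferase reagent 10 min RT; luminescence readout. qHTS format.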
SMN2 splice up: enhancers of SMN2 splice variant expression; HEK293 SMN2-luciferase splicing reporter, luminescence, 30-36 h; Potency, µM (titrated, usually from 46.1 µM), inactives show at the top dose activity change, positive = activation, actives largely listed as activators; 210,000 compounds, 2.8% hits; AID 1458; also: % of control where 0% means no effect; nearly all actives have a fitted effect of over 55% in size
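HEK293 cells carry an SMN2 minigene-luciferase reporter in which exon 7 inclusion puts luciferase in frame. Cells were seeded at 2000 cells/well, attached for 10-12 hours, then exposed to compounds for 30-36 hours at 37C before ONE-Glo luminescence.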
An asterisk follows results filed as active. This is a sample that favours compounds with a hit; in the whole collection about 7.5% have one here. Calls follow the shape of the dose curve; as a rule, active = well fitted curve in the direction sought with a large enough effect; inconclusive = small, poorly fitted or top-dose-only effect, or another doubt; inactive = no such curve, though single readings can be large; an effect the other way counts as inactive or inconclusive. Potency is read from the fitted curve at half-maximal effect.

Screening CCCN(Cc1nc2cc(Cl)ccc2c(=O)[nH]1)C(=O)c1ccc(S(=O)(=O)N2CCCC2)cc1 returned Rab9 promoter act -9%, ELG1 genotox -2% and NPC1 prom act -2%.
O=C(N/N=C/c1ccc(Cl)cc1)c1cc(-c2cccnc2)nc2ccccc12 was read as Rab9 promoter act -18%, ELG1 genotox 6%, FLuc modulator -7%, NPC1 prom act -32% and SMN2 splice up -26%.
For Fc1cccc(CSc2nc3ncccc3[nH]2)c1 the results were Rab9 promoter act inconclusive, ELG1 genotox -1%, FLuc modulator inconclusive, NPC1 prom act 24% and SMN2 splice up 16%.
For COC(=O)c1ccc(C)c(NC(=O)c2ccc(Cn3cc([N+](=O)[O-])cn3)o2)c1 the results were Rab9 promoter act 11%, ELG1 genotox -6%, FLuc modulator 1%, NPC1 prom act -2% and SMN2 splice up -23%.
`c1ccc(-c2cn3c(n2)CCC3)cc1` gave Rab9 promoter act 0%, ELG1 genotox 16%, FLuc modulator -5%, NPC1 prom act 0% and SMN2 splice up 1%.
For Cc1cc(/C=C2/SC(=O)N(CC(=O)N3CCOCC3)C2=O)c(C)n1-c1ccccc1F the results were Rab9 promoter act 1.6µM*, ELG1 genotox inconclusive, FLuc modulator 0.38µM*, NPC1 prom act 3.5µM* and SMN2 splice up 11µM*.
S=c1[nH]c(-c2ccc(Cl)cc2)cs1 was read as Rab9 promoter act inconclusive, ELG1 genotox 6%, FLuc modulator inconclusive, NPC1 prom act 21% and SMN2 splice up 18%.
`COC(=O)CCCCCCCCC(=O)Nc1nc2ccccc2s1` gave Rab9 promoter act -1%, ELG1 genotox -2%, FLuc modulator -2%, NPC1 prom act -1% and SMN2 splice up 22%.
For COc1ccc(OCCSc2nc3nc(C)cc(C)n3n2)cc1 the results were Rab9 promoter act -3%, ELG1 genotox 2%, FLuc modulator -7%, NPC1 prom act -2% and SMN2 splice up -3%.
COC(=O)[C@H](Cc1c[nH]c2ccccc12)NC(=O)NCc1ccc(OC)c(OC)c1 was read as Rab9 promoter act 4%, ELG1 genotox 1%, FLuc modulator -3% and NPC1 prom act -3%.
Cc1ccc(C)c(N2CCN(C(=O)c3ccc(NC(=O)c4nsc5ccccc45)cc3)CC2)c1 was read as FLuc modulator 17µM*.
Screening Cc1nc(/N=C\N(C)C)sc1C(=O)Nc1ccccc1 returned Rab9 promoter act 12%, ELG1 genotox inconclusive, FLuc modulator -14%, NPC1 prom act 18% and SMN2 splice up 13%.
For O=C1CCCC/C=C\C[C@H](CC(=O)N(CCO)Cc2ccccc2)C(=O)N[C@@H](Cc2ccccc2)CO1 the results were ELG1 genotox 1%.
For CCCCOc1ccc(C(=O)Nc2ccc(CN3CCOCC3)cc2)cc1 the results were Rab9 promoter act -24%, ELG1 genotox -1%, FLuc modulator inconclusive and NPC1 prom act -10%.
O=C(CC1Nc2ccccc2NC1=O)c1ccccc1 (stereo not given) was read as Rab9 promoter act 2.5µM*, ELG1 genotox 9.2µM*, FLuc modulator 3µM*, NPC1 prom act inconclusive and SMN2 splice up 13µM*.
Screening COc1ccc(-c2csc(Nc3ccc(C)cn3)n2)cc1OC returned Rab9 promoter act inconclusive, ELG1 genotox -1%, FLuc modulator 17µM*, NPC1 prom act 4% and SMN2 splice up -19%.
Screening CCOc1ccc(/C=C/C(=O)c2ccccc2)cc1OC returned Rab9 promoter act inconclusive, ELG1 genotox inconclusive, FLuc modulator 4.3µM*, NPC1 prom act inconclusive and SMN2 splice up 1%.
For Cc1c(N)cccc1-c1nc2ccccc2[nH]1 the results were Rab9 promoter act 30%, ELG1 genotox 18%, FLuc modulator 24µM*, NPC1 prom act 25% and SMN2 splice up 10µM*.
Cc1ccc(N=Nc2ccc3ccccc3c2O)cc1 was read as Rab9 promoter act 2.5µM*, ELG1 genotox inconclusive, FLuc modulator 0.24µM* and NPC1 prom act 0.56µM*.
For COC(=O)c1ccc(NC(=O)C2CCCO2)cc1 (stereo not given) the results were Rab9 promoter act inconclusive, ELG1 genotox inconclusive, FLuc modulator inconclusive, NPC1 prom act inconclusive and SMN2 splice up 4%.
CCCNC(=O)c1cc(-c2ccco2)on1 was read as Rab9 promoter act 3.5µM*, ELG1 genotox 16µM*, FLuc modulator 17µM*, NPC1 prom act inconclusive and SMN2 splice up 18µM*.
For Cc1ccccc1C(=O)Nc1ccccc1-c1nc(-c2ccccc2)no1 the results were FLuc modulator -6%.
Screening COc1ccccc1NC(=O)CN1CCN(C(=O)c2ccco2)CC1 returned Rab9 promoter act 2%, ELG1 genotox 4%, FLuc modulator 0%, NPC1 prom act -5% and SMN2 splice up -37%.
`CC(=O)c1ccc(NC(=O)Nc2ccncc2)cc1` gave Rab9 promoter act 20%, ELG1 genotox 12%, FLuc modulator -26%, NPC1 prom act 1% and SMN2 splice up 15%.
COCCCn1c(=O)c2sccc2n(Cc2ccccc2C)c1=O was read as Rab9 promoter act 0%, ELG1 genotox 2%, FLuc modulator 0% and NPC1 prom act 0%.
Screening Oc1ccc(Nc2nc(-c3ccc4ccccc4c3)cs2)cc1 returned Rab9 promoter act inconclusive, ELG1 genotox inconclusive, FLuc modulator 1.1µM*, NPC1 prom act inconclusive and SMN2 splice up 25%.
Screening Cc1cc(C(=O)COc2ccc(F)cc2Br)c(C)n1C1CC1 returned Rab9 promoter act inconclusive, ELG1 genotox 0%, FLuc modulator 11µM* and NPC1 prom act 17%.
Screening O=[N+]([O-])c1ccc(F)cc1OCc1nc(-c2cccs2)no1 returned Rab9 promoter act inconclusive, ELG1 genotox inconclusive, FLuc modulator 9.5µM*, NPC1 prom act 23% and SMN2 splice up 16µM*.
For Cc1ccccc1-c1nc2sc3c(c2c(=O)o1)CCC3 the results were Rab9 promoter act 4%, ELG1 genotox 3%, FLuc modulator 2.4µM*, NPC1 prom act -2% and SMN2 splice up 33%.
Screening CN(C(=O)CSc1nc2ccc(Br)cc2c(=O)n1Cc1ccco1)C1CCS(=O)(=O)C1 (stereo not given) returned Rab9 promoter act -5%, ELG1 genotox -6%, FLuc modulator 2% and NPC1 prom act 0%.
Nc1nn(-c2ccccc2)nc1C(=O)OCc1ccccc1 was read as Rab9 promoter act 18%, ELG1 genotox inconclusive, FLuc modulator 15µM*, NPC1 prom act 13% and SMN2 splice up 30%.
`CCOC(=O)c1csc(NC(=O)c2ccccc2)n1` gave Rab9 promoter act 1.8µM*, ELG1 genotox 8.2µM*, FLuc modulator 12µM*, NPC1 prom act 3.2µM* and SMN2 splice up 11µM*.

Source: PubChem
